This is a sample that favours compounds with a hit; in the whole collection about 20% have one here.
CHX counter – affects cycloheximide protein synthesis inhibition readout, counter-screen; cell reporter, cycloheximide protein synthesis inhibition counterscreen; max response, %; 300,000 tested, 12% active; AID 2314; in the data active = max response mostly above about 13%, no sharp cut-off; inactive = mostly below about 14%; also: read at 38.3 µM for the half of the compounds with a filed dose
Shiga inhibitor – blocks Shiga toxin action in Vero cells; 290,000 tested, 9.2% active; Vero cells, Shiga toxin protein synthesis inhibition reporter; inhibition, % at 38.7 µM; AID 2315; in the data active = inhibition mostly above about 28%, no sharp cut-off; inactive = mostly below about 43%
Pf growth 48h – inhibits P. falciparum growth in the first generation, 48 h; P. falciparum luciferase growth in erythrocytes, 48 h; Potency, µM (series often up to 28.7 µM), most hits filed as inhibitors; 310,000 tested, 5.9% active; AID 504832
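Luciferase-expressing parasites in RBCs, 2% Hct / 0.1% parasitemia final; RPMI 1640 + 0.5% Albumax; 37 C, 5% CO2, one generation; luminescence read-out, lower signal = inhibition.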
HCMV inh – inhibitors of human cytomegalovirus; HFF cells, HCMV-luciferase reporter, 72 h; stronger effect = lower value; activity change, negative = inhibition, % at 57.5 µM; 410,000 tested, 4.5% active; in the data active = activity change below about -60%; inconclusive = no clear call, values can overlap the other calls; inactive = above about -39%
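Screen run at 2 compound doses on HFFs infected with reporter HCMV, MOI 1 PFU/cell. Luciferase activity from cell lysates at 72 h post infection gave inhibition relative to buffer-only and Salinomycin wells.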
Pf growth 96h – P. falciparum growth inhibition at 96 hour, primary screen for plastid delayed-death inhibitors | P. falciparum luciferase reporter growth, 96 h | Potency, µM (doses to about 28.7 µM), usual class: inhibitors | 320,000 tested, 6.9% active
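Erythrocytes infected with luciferase-expressing P. falciparum were dispensed at 2% hematocrit and 0.05% parasitemia (final), then incubated with compounds 96 hours at 37 C in 5% CO2. Luminescence after detection reagent addition reported growth.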
Each line names hits and unclear results; the compound was inactive in the other large screens; ! = not confirmed by another sample. Unless noted, calls follow the shape of the dose curve; as a rule, active = well fitted inhibition curve with a large enough effect; inconclusive = small, poorly fitted or top-dose-only effect, or another doubt; inactive = no such curve, though single readings can be large or run the other way.

O=C(N/N=C/C=C\c1ccccc1[N+](=O)[O-])c1ccccn1	CHX counter 61.3, Shiga inhibitor 75.3
OC(CN1CCN(C(c2ccccc2)c2ccccc2)CC1)c1ccc(Br)cc1 (stereo not given)	Pf growth 96h 1.3µM (no result: Pf growth 48h)
O=C(NCCc1ccc(Cl)cc1)C1CCC(=O)N(C2CCCCCC2)C1 (stereo not given)	HCMV inh -61
Cc1ccc2nc(-c3ccc(Cl)c(NC(=O)COc4cccc(C)c4C)c3)oc2c1	none (no result: CHX counter, Shiga inhibitor, Pf growth 48h, Pf growth 96h)
COc1ccc(Cl)cc1NC(=O)c1cc(-c2ccccc2O)n[nH]1	Pf growth 48h 10µM, Pf growth 96h 10µM
O=C(c1cc(COc2ccc(F)cc2Cl)on1)N1CCCC(c2ccccc2)C1 (stereo not given)	Pf growth 48h inconclusive
COn1c(-c2ccc(Cl)cc2)nc2ccc(Cl)cc21	CHX counter 27, Shiga inhibitor 69
COCc1cc(=O)[nH]c(SCCS(=O)(=O)c2ccc(Cl)cc2Cl)n1	none
O=C(c1ccc(Cl)c(S(=O)(=O)N2CCOCC2)c1)N(c1ccccn1)C1CCCCC1	Pf growth 48h inconclusive, Pf growth 96h inconclusive
COc1ccc(/C=N/NC(=O)Cc2cc(OC)c(OC)cc2[N+](=O)[O-])cc1	HCMV inh inconclusive
Cc1cccc(-n2c(O)c(C=Nc3cccc(O)c3)c3ccccc3c2=O)n1	Pf growth 48h inconclusive, HCMV inh inconclusive
O=C(NCCn1cccn1)C1CCC(=O)N(CCc2ccccc2)C1 (stereo not given)	Pf growth 96h 13.1µM
Cc1c(Cl)c([N+](=O)[O-])nn1CC(=O)NC(C)C1CC2CCC1C2 (stereo not given)	none (no result: Pf growth 96h)
Cc1ccc(N2C(=O)C(Cl)=C(N3CCCCCC3)C2=O)cc1	CHX counter 27
Cc1cccc(C)c1OCC(=O)N[C@@H](Cc1ccccc1)[C@@H](O)C[C@H](Cc1ccccc1)NC(=O)[C@H](C(C)C)N1CCCNC1=O	Pf growth 48h 3.4µM, Pf growth 96h 6.7µM (no result: CHX counter, Shiga inhibitor, HCMV inh)
CC(C)CC(CO)N1CCN(C(=O)c2ccccc2)CCC1=O (stereo not given)	none (no result: CHX counter, Shiga inhibitor, Pf growth 48h, Pf growth 96h)
O=C(COC(=O)c1cccs1)NCCC1=CCCCC1	CHX counter 14
Cc1nc2sccn2c(=O)c1CCN1CCC(=C(c2ccc(F)cc2)c2ccc(F)cc2)CC1	Pf growth 48h 10µM, Pf growth 96h 10µM
Cc1cc(C)nc(/N=C(\N)N2CCc3ccccc32)n1	CHX counter 33.2, Shiga inhibitor 87.8, Pf growth 96h inconclusive
COc1cccc2c1C(CO)N1C(C#N)C3CC(C(=O)O)C(C1C2)N3C (stereo not given)	Pf growth 48h inconclusive, HCMV inh -76.9, Pf growth 96h inconclusive
CCOC(=O)Cc1c(C)nc2c(-c3ccc(Cl)cc3)c(C)nn2c1C	Pf growth 48h inconclusive
Cc1ccc(C)c(NC(=O)CS(=O)(=O)c2cccc3nsnc23)c1	none
Cc1ccc(C(=O)NCC(=O)OCc2nnc(-c3ccc([N+](=O)[O-])cc3)o2)cc1	none (no result: CHX counter, Shiga inhibitor, Pf growth 48h, Pf growth 96h)
Cc1nnc(SCC(=O)c2ccc(Br)cc2)s1	CHX counter 19
C[C@H](NC(=O)C1CCN(S(=O)(=O)c2ccccc2)CC1)C(=O)NCc1cccnc1	none (no result: CHX counter, Shiga inhibitor, Pf growth 48h, Pf growth 96h)
O=C(CSc1ccc(Cl)cc1)N/N=C/c1cccnc1	Pf growth 48h inconclusive, Pf growth 96h inconclusive
Cc1ccc(-c2nnc(SCC(=O)NC3CCCC3)nc2-c2ccc(C)cc2)cc1	none (no result: CHX counter, Shiga inhibitor, Pf growth 48h, Pf growth 96h)
COc1cccc(/C=C/C(=O)Nc2ccc3c(c2)OCCO3)c1OC	CHX counter 26.9, Shiga inhibitor 88.0
O=C(Nc1ccc2c(c1)OCO2)c1cnn2cccnc12	CHX counter 48.9, Shiga inhibitor 73.9 (no result: Pf growth 96h)
O=C(NCC1CCCCC1)c1cccc(S(=O)(=O)N2CCCC2)c1	Pf growth 48h 10µM, Pf growth 96h inconclusive (no result: CHX counter, Shiga inhibitor)
CCN(C(=O)CSc1nnc(C)n1-c1cccc(C)c1)C1CCS(=O)(=O)C1 (stereo not given)	none (no result: CHX counter, Shiga inhibitor)
COc1ccc(CCC(=O)Nc2ncc(C)s2)cc1OC	Pf growth 48h inconclusive, Pf growth 96h inconclusive
Cc1nn(C)cc1CN(C)C(=O)c1cc(COc2ccc(F)cc2F)on1	Pf growth 96h inconclusive
COc1ccccc1OCc1nc2ccccc2[nH]1	CHX counter 52.1, Shiga inhibitor 51.1 (no result: Pf growth 96h)
CN1CCSc2ccc(C(=O)NCc3ccccc3)cc21	CHX counter 10, Shiga inhibitor 25, Pf growth 48h inconclusive
COc1ccc2c(c1)C(=O)CC(c1ccc(OC)c(OC)c1)O2 (stereo not given)	Pf growth 96h inconclusive (no result: Shiga inhibitor)
Cc1cc(=O)oc(C)c1C(=O)NCCC(C)C	Pf growth 96h 4.1µM
N#C/C(=C/c1ccc(O)c(O)c1)c1nc2ccccc2[nH]1	CHX counter 26, Shiga inhibitor 77
Cn1c(=O)cc(SCC(=O)NCCCN2CCOCC2)c2ccccc21	Pf growth 96h inconclusive
COc1ccc(-n2ccnc(NCc3cccs3)c2=O)cc1OC	none (no result: CHX counter, Shiga inhibitor, Pf growth 48h, Pf growth 96h)
O=C(CSc1nc2cc([N+](=O)[O-])ccc2n1-c1ccccc1)NCc1ccc2c(c1)OCO2	HCMV inh inconclusive, Pf growth 96h 10.4µM
CCOc1ccc(CNC(=O)c2ccco2)cc1	CHX counter 20
CCCCCC1C(C(=O)OCC)C(=O)NC1(C(=O)OCC)C(=O)OCC (stereo not given)	none (no result: CHX counter, Shiga inhibitor, Pf growth 48h, Pf growth 96h)
Cc1ccc(Cl)cc1NC(=O)CC1NCCNC1=O (stereo not given)	none
CCN1CCN(Cc2ccc(NC(=O)c3cc(NC(=O)N4CCNC4=O)cc(OC)c3)cc2C(F)(F)F)CC1	Pf growth 48h 5.22µM, HCMV inh -68.2!, Pf growth 96h 4.15µM
CCc1ccccc1N1C(=O)CC(N2CCc3ccccc32)C1=O (stereo not given)	Pf growth 96h inconclusive
CC1=C(C(=O)OCc2ccccc2)C(c2ccc(Br)cc2)NC(=O)N1CCCCCC(=O)O (stereo not given)	none (no result: CHX counter, Shiga inhibitor, Pf growth 48h, Pf growth 96h)
O=C(Nc1ccc2c(c1)CCC2)c1ccc(F)cc1	CHX counter 30.2
C[C@H]1CN=C(Nc2ccccc2)N1CC1CCCCC1	none
COc1ccc([C@H]2C[C@@H](O)[C@H](n3cc(C4CC4)nn3)CN2Cc2cccs2)cc1	none (no result: CHX counter, Shiga inhibitor, Pf growth 48h, Pf growth 96h)
Cc1cc(C(C)(C)C)cc(C)c1S(=O)(=O)N1CCN(C(=O)c2cc([N+](=O)[O-])c[nH]c2=O)CC1	Pf growth 48h inconclusive, HCMV inh -64, Pf growth 96h inconclusive
c1ccc(C(c2ccccc2)c2ccn[nH]2)cc1	CHX counter 19, Shiga inhibitor 61, HCMV inh inconclusive
O=C(CCNC(=O)c1ccccc1Cl)Nc1nc(-c2ccccc2Cl)cs1	CHX counter 21.9
CN1C(=O)C(Cc2ccc(OCc3ccccc3)cc2)C(=O)N(C)C1=O	CHX counter 38, Shiga inhibitor 67
CC(C)COc1ccc(-c2nnc(-c3ccco3)o2)cc1	CHX counter 30, Pf growth 96h inconclusive

From PubChem
